Screening data from PubChem BioAssay.
An excerpt weighted towards active compounds, which were near 1.2% of everything screened.
RGS8-Gao – human RGS8-Galphao interaction regulation. P09471. multiplexed bead flow cytometry, RGS8-Galphao binding; actives lie on both sides. response (percent of control binding), % at 10 µM. 220,000 tested, 0.34% active. AID 1423; in the data active = response below about 60% or above about 140%; inactive = in between;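 also: Galphao activated as the GDP aluminium fluoride complex binding bead-coupled RGS8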
Target sequence (P09471 whole entry, looked up): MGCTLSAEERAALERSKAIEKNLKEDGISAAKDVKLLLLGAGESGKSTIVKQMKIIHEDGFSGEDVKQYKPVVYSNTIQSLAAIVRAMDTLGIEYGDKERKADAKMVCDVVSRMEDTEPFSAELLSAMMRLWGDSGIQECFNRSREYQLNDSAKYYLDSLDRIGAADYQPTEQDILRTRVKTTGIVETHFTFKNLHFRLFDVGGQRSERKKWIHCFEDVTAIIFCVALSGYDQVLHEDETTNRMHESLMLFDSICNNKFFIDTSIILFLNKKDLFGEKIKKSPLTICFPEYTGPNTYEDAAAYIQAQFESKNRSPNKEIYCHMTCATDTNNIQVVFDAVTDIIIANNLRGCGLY
Avidin fluor – compound fluoresces at 488/530 nm on avidin beads. compound fluorescence 488/530 nm, flow cytometry; active compounds read high. 220,000 tested, 0.38% active. fluorescence (KMESF) at 10 µM; in the data active = fluorescence above about 47
RGS16-Gao HTS – modulates binding between human RGS16 and Galphao; 220,000 tested, 0.38% active; AID 1441; bead-based flow cytometry RGS16-Galphao binding, fluorescence; actives lie on both sides; O15492+P09471; binding response (% of control), % at 10 µM;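 also: Galphao activated by GDP with aluminum fluoride before binding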
RGS7-Gao – human RGS7-Galphao interaction regulation. 220,000 tested, 0.35% active. P09471. Multiplexed bead flow cytometry, RGS7-Galphao binding; actives lie on both sides. binding response (% of control), % at 10 µM; in the data active = binding response below about 49% or above about 150%; inconclusive = no clear call, values can overlap the other calls; inactive = in between;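 also: fluorescent Galphao held in activated GDP-AlF4 state binding bead-coupled RGS7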
GSH fluor – GSH bead compound fluorescence profile. GSH beads flow cytometry, compound fluorescence 488/530 nm; active compounds read high. fluorescence (KMESF) at 10 µM. 190,000 tested, 0.25% active; in the data active = fluorescence above about 89;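 also: glutathione beads carrying GST-tagged Bcl family fusion proteins plus one bare bead set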
RGS4-Gao reg – modulates binding of RGS4 to human Galphao. P09471. Multiplexed bead flow cytometry; actives lie on both sides. binding response (% of control), % at 10 µM. 220,000 tested, 0.33% active. AID 1415; in the data active = binding response below about 49% or above about 150%; inactive = in between;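 also: fluorescent Galphao activated with aluminum fluoride binding bead-coupled RGS4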
RGS4-Gao HTS – modulates binding between human RGS4 and Galphao. shares compounds with RGS16-Gao HTS. multiplexed bead flow cytometry, RGS–Galpha-o binding. RGS4–Galpha-o binding response, % at 10 µM. 1,600 tested, 99% active. AID 1504;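 also: fluorescently labeled Galpha-o bound to GDP with aluminium fluoride binding biotinylated RGS beads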
Target sequence (P09471 whole entry, looked up): as above
Target sequence (P49798 whole entry, looked up): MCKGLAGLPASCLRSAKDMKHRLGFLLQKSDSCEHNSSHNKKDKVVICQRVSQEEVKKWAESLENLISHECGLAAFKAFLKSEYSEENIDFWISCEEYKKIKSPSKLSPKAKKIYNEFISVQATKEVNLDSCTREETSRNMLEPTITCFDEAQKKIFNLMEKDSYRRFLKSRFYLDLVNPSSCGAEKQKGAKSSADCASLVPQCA
Avidin counter – interferes with biotinylated probe binding to avidin beads; shares compounds with RGS16-Gao HTS; streptavidin beads, fluorescein-biotin binding, flow cytometry; inhibition, % at 10 µM; 1,700 tested, under 10 active; AID 1783;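 active = inhibition above 50%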;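 also: median green fluorescence of gated singlet beads compared with DMSO control wells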
RGS8-Gao confirm – RGS8-Galphao interaction regulation, single point confirmation; binding response (% of control), % at 10 µM; 1,700 tested, 3% active; bead-based flow cytometry RGS8-Galphao binding, fluorescence; actives lie on both sides; shares compounds with RGS16-Gao HTS; in the data active = binding response below about 72% or above about 130%; inactive = in between;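 also: Galphao activated as GDP AlF4 complex before binding bead RGS8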
RGS7-Gao single – confirmation of regulators of human RGS7-Galphao interaction | shares compounds with RGS16-Gao HTS | bead-based flow cytometry RGS7-Galphao binding; actives lie on both sides | response (percent of control binding), % at 10 µM | 1,700 tested, 7.8% active; in the data active = response below about 75% or above about 130%; inactive = in between;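 also: fluorescent Galphao activated with GDP and aluminum fluoride binding bead-coupled RGS7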
RGS16-Gao conf – confirmation of regulators of human RGS16-Galphao interaction. shares compounds with RGS16-Gao HTS. bead-based flow cytometry, RGS16-Galphao binding; actives lie on both sides. response (% of control binding), % at 10 µM. 1,700 tested, 4% active. AID 1838; in the data active = response below about 74% or above about 130%; inactive = in between;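 also: Galphao activated as the GDP aluminium fluoride complex binding bead-coupled RGS16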
RGS4-Gao confirm – RGS4-Galphao interaction regulation, single point confirmation; binding response (% of control), % at 10 µM; 1,700 tested, 4% active; shares compounds with RGS16-Gao HTS; RGS4-Galphao binding, multiplexed bead flow cytometry; actives lie on both sides; AID 1840; in the data active = binding response below about 74% or above about 130%; inactive = in between
RGS19-Gao conf – confirmation of regulators of human RGS19-Galphao interaction; response (percent of control binding), % at 10 µM; bead-based flow cytometry RGS19-Galphao binding; actives lie on both sides; AID 1841; 1,700 tested, 5% active; shares compounds with RGS16-Gao HTS; in the data active = response below about 50% or above about 160%; inactive = in between
Large screens that a line does not name were inactive (follow-up assays come after a bar, where shown); [ ] = remark or other dose. Unless noted, no rule for the calls is given here.

CC1(CC(=O)N/N=C/c2ccc(-c3cccc(C(F)(F)F)c3)o2)OCCO1	Avidin fluor 254, RGS16-Gao HTS 204[activator], RGS7-Gao 262[activator], RGS4-Gao reg 169[activator] | Avidin counter inactive | RGS8-Gao confirm inactive | RGS7-Gao single inactive | RGS16-Gao conf inactive | RGS4-Gao confirm inactive | RGS19-Gao conf inactive
CC1Cc2cc(/C(O)=C3/C(=O)C(=O)N(CC4CCCO4)C3c3ccco3)ccc2O1 (centres undefined)	Avidin fluor 110, RGS7-Gao 186[activator] | RGS4-Gao HTS 115 | Avidin counter inactive | RGS8-Gao confirm inactive | RGS7-Gao single inactive | RGS16-Gao conf inactive | RGS4-Gao confirm inactive | RGS19-Gao conf inactive
CN1CCN(C(=O)c2cnn3c(C(F)(F)F)cc(-c4cccs4)nc23)CC1	none
O=C(/C=C/c1ccccc1)/C=C/c1ccccc1	none
C=CCc1c(C)nc2ccc(C(=O)OCC)cc2c1Cl	none
O=C(NCc1cccnc1)Nc1cccc(NC(=O)NCc2cccnc2)c1	none
CCNC(=O)Cn1c(=O)c(=O)n(Cc2ccccc2)c2ccc(Cl)cc21	Avidin fluor 57, RGS16-Gao HTS 243[activator], RGS7-Gao 171[activator], RGS4-Gao reg 162[activator] | Avidin counter inactive | RGS8-Gao confirm inactive | RGS7-Gao single inactive | RGS16-Gao conf inactive | RGS4-Gao confirm inactive | RGS19-Gao conf inactive
COc1cc2c(cc1NC(=O)CSc1nnc(Cc3cccs3)n1C)oc1ccccc12	Avidin fluor 105, RGS16-Gao HTS 314[activator], RGS7-Gao 248[activator], RGS4-Gao reg 315[activator] | Avidin counter inactive | RGS8-Gao confirm inactive | RGS7-Gao single inactive | RGS16-Gao conf inactive | RGS4-Gao confirm inactive | RGS19-Gao conf inactive
Cc1nc2ccccc2c(=O)n1/N=C/C=C/c1ccccc1	RGS7-Gao inconclusive (no result: GSH fluor)
Oc1ccc(N=Nc2n[nH]c(-c3ccccc3)n2)cc1	RGS16-Gao HTS 14 | RGS4-Gao HTS 91 | Avidin counter inactive | RGS8-Gao confirm inactive | RGS7-Gao single 56 | RGS16-Gao conf 72 | RGS4-Gao confirm 72 | RGS19-Gao conf 35
O=C(Cc1ccc(Cl)cc1)Oc1cccc2cccnc12	RGS16-Gao HTS 22 | RGS4-Gao HTS 79 | Avidin counter inactive | RGS8-Gao confirm inactive | RGS7-Gao single inactive | RGS16-Gao conf inactive | RGS4-Gao confirm inactive | RGS19-Gao conf inactive
C=CCN1C(=O)CSc2ccc(C(=O)NCc3cccs3)cc21	none
Cc1nc2cc(Nc3ccncc3)ccc2s1	none
O=C1c2ccccc2NC(c2cccc(F)c2)N1Cc1ccco1 (centres undefined)	RGS8-Gao 51, RGS7-Gao 31, RGS4-Gao reg 43 | Avidin counter inactive | RGS8-Gao confirm inactive | RGS7-Gao single inactive | RGS16-Gao conf inactive | RGS4-Gao confirm inactive | RGS19-Gao conf inactive
CCN(CC)S(=O)(=O)c1ccc(Cl)c(C(=O)Oc2cccc(-c3cnc4ccccc4n3)c2)c1	none
N#C/C(=C/c1ccc(N2CCOCC2)o1)C(=O)Nc1ccccc1	Avidin fluor 55, RGS7-Gao 198[activator], RGS4-Gao reg 159[activator] | Avidin counter inactive | RGS8-Gao confirm inactive | RGS7-Gao single inactive | RGS16-Gao conf inactive | RGS4-Gao confirm inactive | RGS19-Gao conf inactive
NCCc1c(-c2ccccc2)n(-c2ccccc2)c2ccccc12	RGS7-Gao inconclusive
CC(C)CNC(=O)c1ccccc1SCC(=O)NC12CC3CC(CC(C3)C1)C2	RGS16-Gao HTS 23.3 | RGS4-Gao HTS 77.7 | Avidin counter inactive | RGS8-Gao confirm inactive | RGS7-Gao single inactive | RGS16-Gao conf inactive | RGS4-Gao confirm inactive | RGS19-Gao conf inactive
Cc1ccccc1-n1ncc(C(C)NC(=O)c2ccco2)c1C (centres undefined)	none
O=C(O)CCC(=O)Nc1ccc(/C=C/C(=O)C2CC2)cc1	none
CC(C)CN(C(=O)COC(=O)c1c(Cl)ccc(Cl)c1Cl)C1CCS(=O)(=O)C1 (centres undefined)	none
Cc1onc(NC(=O)CSCC(=O)O)c1Br	RGS7-Gao inconclusive (no result: GSH fluor)
Cc1cc(OC(=O)c2ccc(S(=O)(=O)N3CCCC3)cc2)c([N+](=O)[O-])c(=O)[nH]1	RGS8-Gao 142[activator] | RGS4-Gao HTS 112 | Avidin counter inactive | RGS8-Gao confirm inactive | RGS7-Gao single inactive | RGS16-Gao conf inactive | RGS4-Gao confirm inactive | RGS19-Gao conf inactive
CC(C(=O)Nc1ccncc1)(c1ccccc1)c1ccccc1	none
O=C(CNc1cc(S(=O)(=O)N2CCOCC2)ccc1N1CCCC1)N1CCc2ccccc21	none
O=C(CSc1nnnn1-c1ccccc1)Nc1ccc(Cl)cc1	none
S=C1N(c2ccccc2)C(c2ccccc2)N2CCCN12 (centres undefined)	none
O=C(c1cnccn1)N(Cc1cccs1)C1(C(=O)NC2CCCCC2)CCCCC1	RGS16-Gao HTS 246[activator] | RGS4-Gao HTS 115 | Avidin counter inactive | RGS8-Gao confirm inactive | RGS7-Gao single 67 | RGS16-Gao conf inactive | RGS4-Gao confirm inactive | RGS19-Gao conf inactive
O=C(O)CCC(=O)Nc1sc2c(c1C(=O)Nc1cccc3ccccc13)CCCCC2	RGS8-Gao 174[activator], RGS7-Gao 191[activator], RGS4-Gao reg 193[activator] | Avidin counter inactive | RGS8-Gao confirm inactive | RGS7-Gao single inactive | RGS16-Gao conf inactive | RGS4-Gao confirm inactive | RGS19-Gao conf inactive
CCN(CC)S(=O)(=O)c1cccc(NC(=O)COC(=O)c2cc(=O)c3ccccc3o2)c1	none
